NPC1 promoter act: NPC1 promoter activation | Potency, µM (titrated, usually from 9.22 µM), actives largely listed as activators | AID 485313 | 2.4% of 320,000 active | Huh7 NPC1 promoter luciferase reporter, 24 h; further: nearly all actives have a fitted effect of over 60% in size
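In 1536-well qHTS, Huh7 cells harboring an NPC1 promoter–luciferase construct received compound for 24 h; activation was quantified by luminescence following luciferase reagent addition.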
SMN2 splice enh: increases expression of the SMN2 splice variant. HEK293 SMN2-luciferase splicing reporter, luminescence, 30-36 h. Potency, µM (top dose mostly 46.1 µM), usual class: activators. 2.8% of 210,000 active; further: nearly all actives have a fitted effect of over 55% in size
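HEK293 cells carry an SMN2 minigene-luciferase reporter in which exon 7 inclusion puts luciferase in frame. Cells were seeded at 2000 cells/well, attached for 10-12 hours, then exposed to compounds for 30-36 hours at 37C before ONE-Glo luminescence.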
Rab9 prom act: activates the Rab9 promoter; Huh7 Rab9 promoter-luciferase reporter, luminescence, 24 h; Potency, µM (series often up to 9.22 µM), usual class: activators; 2.8% of 320,000 active; AID 485297; further: nearly all actives have a fitted effect of over 60% in size
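Luminescence read-out: Huh7 cells stably expressing Rab9-luciferase, treated 24 h with compound at 37 °C, then lysed with luciferase reagent for 10 min at ambient before reading.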
ELG1 DNA repair: inhibitors of ELG1-dependent DNA repair in HEK293T cells | HEK293T ELG1-luciferase reporter, luminescence, 16 h; DNA damage induced by 5-fluorouridine | Potency, µM (series often up to 46.1 µM), most hits filed as inhibitors | 2.3% of 330,000 active; further: nearly all actives have a fitted effect of over 55% in size
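Reporter activity after DNA damage by 5-fluorouridine is monitored. Compound-treated cells incubate 16 hr at 37 °C, then ONE-Glo is added for 30 min before luminescence reading.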
ELG1 genotox: induces genotoxicity in HEK293T cells with luciferase-tagged ELG1; AID 504466; 1.3% of 330,000 active; Potency, µM (top dose mostly 46 µM), actives largely listed as activators; HEK293T ELG1-luciferase reporter, luminescence, 16 h; further: nearly all actives have a fitted effect of over 60% in size
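Reporter readout depends on ELG1 protein level, which increases with genetic stress. After 16 hr compound exposure at 37 °C, luciferase activity was quantified using ONE-Glo.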
FLuc counter: counter-screen for miR-21 project: firefly luciferase inhibitors or activators. AID 588342. 6.9% of 360,000 active. Potency, µM (top dose mostly 57.5 µM), most hits filed as inhibitors. purified FLuc, Km substrates, luminescence inhibition. P08659; further: nearly all actives have a fitted effect of over 55% in size
Target sequence (P08659 whole entry, looked up): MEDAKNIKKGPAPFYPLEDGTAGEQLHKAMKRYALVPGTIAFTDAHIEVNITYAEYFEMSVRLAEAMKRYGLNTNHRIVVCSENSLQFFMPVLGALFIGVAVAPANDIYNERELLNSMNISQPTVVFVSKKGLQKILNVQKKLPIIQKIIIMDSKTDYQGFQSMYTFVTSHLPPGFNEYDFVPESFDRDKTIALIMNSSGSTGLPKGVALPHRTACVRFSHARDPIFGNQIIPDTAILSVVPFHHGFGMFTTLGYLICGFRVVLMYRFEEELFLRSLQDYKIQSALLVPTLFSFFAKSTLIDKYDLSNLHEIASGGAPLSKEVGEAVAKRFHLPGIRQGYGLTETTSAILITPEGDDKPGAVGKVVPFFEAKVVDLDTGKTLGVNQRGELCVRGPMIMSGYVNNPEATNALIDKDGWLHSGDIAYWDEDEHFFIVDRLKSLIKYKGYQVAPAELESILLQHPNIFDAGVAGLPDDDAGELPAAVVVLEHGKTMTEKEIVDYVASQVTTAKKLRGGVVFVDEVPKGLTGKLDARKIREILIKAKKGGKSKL
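Purified P. pyralis luciferase (10nM final) with 10uM D-luciferin and 10uM ATP (Km levels) in 50mM Tris acetate pH 7.5, 10mM Mg acetate, 0.01% Tween-20, 0.05% BSA; qHTS 6-point titration, ~60 µM downward; luminescence read.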
Numbers stand for hits; - = inactive; ? = inconclusive; . = not tested or not shown; ! = a repeat was not active; [ ] = another dose, or the depositor's remark. A selection: hits, their analogues and other compounds. The true share with any hit is near 9.2%. The call rests on the fitted dose curve; in most records, active means well fitted curve in the direction sought with a large enough effect; inconclusive means small, poorly fitted or top-dose-only effect, or another doubt; inactive means no such curve, though single readings can be large; an effect the other way counts as inactive or inconclusive.

SMILES	NPC1 promoter act	SMN2 splice enh	Rab9 prom act	ELG1 DNA repair	ELG1 genotox	FLuc counter
Cc1ccc2c(c1)nnn2C1CCN(S(=O)(=O)c2ccc(C(=O)N(C)C)cc2)CC1	-	-	-	18µM	-	-
COc1ccc2nc(NC(=O)Cc3ccc(OC)c(S(=O)(=O)N4CCOCC4)c3)sc2c1	-	-	-	-	-	24µM
O=C(N/N=C/c1cc([N+](=O)[O-])ccc1O)c1cccc(N2CCCC2=O)c1	-	.	-	12µM	-	-
Cc1ccc(-c2cc(C(=O)O)c3ccccc3n2)s1	-	.	-	?	?	2.69µM
O=C(Nc1cccc(-c2csc(Nc3ccc(Cl)cc3)n2)c1)c1cc([N+](=O)[O-])cc(C(F)(F)F)c1	-	.	-	?	-	-
Cc1ccc(Cn2ncc3c(N4CCN(Cc5ccc(Cl)cc5)CC4)ncnc32)cc1	-	-	-	5.8µM	-	-
CC(C)(C)c1ccc(OCc2nc(-c3ccccn3)no2)c(Br)c1	.	13µM	.	.	.	3µM
O=C(Nc1ccc(N2CCN(C(=O)c3ccco3)CC2)c(Cl)c1)c1cccnc1	-	-	-	6.5µM	-	-
Cc1ccc(-c2nn3c(C)nnc3s2)cc1NC(=O)c1ccc(-c2ccc(Cl)cc2Cl)o1	-	-	-	-	-	?
O=C(N1CCOCC1)N1CCN(c2nc(-c3ccc(F)cc3)cs2)CC1	-	-	-	-	-	11µM
CCOc1ccc(/C=C/C(=O)c2ccccc2)cc1	1.1µM	.	0.79µM	?	?	0.15µM
COc1cc(NC(=O)NCC2CCN(Cc3ccccc3F)CC2)cc(OC)c1	-	.	-	-	-	-
O=C1C2=C(Nc3ccccc3SC2c2ccccc2C(F)(F)F)c2ccccc21 (stereo unspecified)	.	-	.	.	.	-
O=C(Nc1ccc(NC(=O)c2cccs2)c(Cl)c1)c1ccco1	-	.	-	-	-	?
CC(/C=N/NC(=O)c1c(Br)cnn1C)=C\c1ccccc1	-	-	-	?	-	17µM
O=C(Nc1ccc(-c2csc(Nc3cccc(C(F)(F)F)c3)n2)cc1)c1cc([N+](=O)[O-])cc(C(F)(F)F)c1	-	.	-	?	-	-
Cc1ccc(C(=O)N/N=C\c2sccc2C)cn1	?	?	?	?	?	17µM
O=C1c2ccccc2C(=O)N1CC(O)COc1ccc(Br)cc1 (stereo unspecified)	-	.	-	-	-	?
Cc1ccccc1C(=O)N1CCN(c2ccc(NC(=O)c3cccc(OC(C)C)c3)cc2)CC1	-	.	-	16.4µM	-	-
Nc1nc(N2CCN(C(=O)c3ccco3)CC2)nc2ccccc12	-	12.6µM	?	?	-	19µM
N/C(=N\OC(=O)c1ccccc1Br)c1ccc([N+](=O)[O-])cc1	4µM	.	3.5µM	?	?	5.4µM
COC(=O)C(/C=N/OCc1ccc([N+](=O)[O-])cc1)NC(=O)c1cccc(Cl)c1 (stereo unspecified)	-	?	-	-	-	-
COC(=O)CCn1c(C)cc(C(=O)COc2ccccc2C(N)=O)c1C	-	-	-	-	-	?
O=C(Nc1cc(NC(=O)c2ccccc2F)ccc1Cl)c1ccccc1	-	.	-	-	-	15µM
O=C(/C=C/Nc1ccccc1Br)c1ccccn1	.	?	.	.	.	0.076µM
SMILES	NPC1 promoter act	SMN2 splice enh	Rab9 prom act	ELG1 DNA repair	ELG1 genotox	FLuc counter
COc1ccc(N=c2sc3ccccc3n2C)cc1	2.5µM	?	2.2µM	?	8.2µM	6µM
S=C(c1ccc(-c2ccccc2Cl)o1)N1CCCCC1	2.8µM	13µM	3.5µM	?	?	5.4µM
C/C(=N\NC(=O)c1c(Cl)c(C)nn1C)c1cccc(NC(=O)COc2ccc(Cl)cc2)c1	?	-	-	16µM	-	8.5µM
O=[N+]([O-])c1ccc(CNc2ccc(Cl)cc2)s1	-	.	-	?	-	-
O=C(Nc1ccc(-c2cn3c(n2)SCC3)cc1)c1ccc2c(c1)OCO2	-	-	?	?	-	?
Cc1ccc2nc(-c3ccccc3)cc(C(=O)NCCCn3ccnc3)c2c1	-	.	-	-	-	21µM
COc1ccc(Cl)cc1NC(=O)CCS(=O)(=O)c1cccc2nonc12	.	-	.	.	.	-
O=c1cc(CCl)[nH]c2nc3ccccc3n12	-	.	-	-	-	?
Cc1cc(C)cc(NC(=O)Nc2cccc(S(N)(=O)=O)c2)c1	-	.	-	-	-	15µM
CC(=O)c1ccc(NC(=O)CSc2nc(-c3ccc(C)cc3)nc3c2c(=O)n(C)c(=O)n3C)cc1	.	.	.	.	.	-
O=c1cc(N=Nc2ccc(Cl)cc2)[nH]c(=O)[nH]1	-	.	-	23µM	-	-
CCN(CC)S(=O)(=O)c1ccc2c(c1)nc(CN(C)C(=O)Nc1ccc(F)cc1)n2C	.	.	.	.	.	-
COc1ccc(-c2nnn(CC(=O)N(CCCO)C(C(=O)NC3CCCC3)c3ccc(F)cc3)n2)cc1 (stereo unspecified)	-	.	-	-	-	-
O=C1/C(=C/N(C(=O)c2ccco2)c2ccc(Cl)cc2)Sc2ccccc21	?	14µM	?	?	?	0.13µM
Cc1ccc(C(=O)c2c3ccc([N+](=O)[O-])cc3[n+]([O-])n2CCC(N)=O)cc1	-	.	-	?	-	-
CCOC(=O)CC1CCCCN1C(=O)c1ccc2oc(CCc3ccccc3)nc2c1 (stereo unspecified)	-	.	-	-	-	?
O=C(CCc1ccccc1)Nc1cccc([N+](=O)[O-])c1	-	-	-	-	-	-
O=C1CCC(=O)N1c1nc2nc(-c3ccccc3)cc(=O)n2[nH]1	-	-	-	-	-	-
O=C(Cc1c[nH]c2ccccc12)NCc1ccc(Cl)cc1Cl	-	-	-	?	-	21.3µM
CCc1ccc(OCC(=O)Nc2ncn[nH]2)c(Br)c1	.	?	.	.	.	1.07µM
CC(=O)c1cccc(Nc2nc(-c3sc(N)nc3C)cs2)c1	-	.	-	8.2µM	-	16.9µM
OCC1O[C@H](Oc2ccc(O)cc2)C(O)C(O)C1O (stereo partly specified)	.	-	.	.	.	.
BrC(=C\c1ccccc1)/C=N/Nc1nc2ccccc2[nH]1	-	-	-	?	-	2.69µM
CC(/C=N/NC(=O)c1ccccc1F)=C\c1ccccc1	1.12µM	.	1.12µM	?	?	3.38µM
COc1cc([N+](=O)[O-])ccc1NC(=O)N1CCN(c2cc(-c3noc(C)n3)ccc2C)CC1	.	.	.	.	.	-
CN(Cc1ccc(F)cc1)C(=O)c1cccc(S(=O)(=O)N2CCN(c3ccccc3)CC2)c1	-	.	-	18.3µM	-	-
Nc1c(C(=O)Nc2ccccc2Cl)nnn1-c1ccc2c(c1)OCCO2	0.79µM	.	1.1µM	?	?	1.1µM

Compound activity deposited in PubChem by National Center for Advancing Translational Sciences (NCATS).
